An excerpt weighted towards active compounds, which were near 1.7% of everything screened.
TRPML1 inh: blocks the human TRPML1 channel; Q9GZU1; TRPML1-inducible cells, Ca2+ dye fluorescence, FDSS; stronger effect = lower value; inhibition of EC80 agonist-evoked calcium signal; activity change, negative = inhibition, % (no concentration beside the values); 390,000 tested, 0.02% active; in the data active = activity change below about -50%; inconclusive = between about -30% and that limit;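 also: stimulus is agonist 54-4 at its EC80 concentration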
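Tet-induced TRPML1-DL cells loaded with Ca8 no-wash calcium dye were read kinetically on FDSS. Compound addition was followed by EC80 agonist 54-4 (4 uM final); inhibition was read over 110 s.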
TRPML1 ag: agonists of human TRPML1 channel. TRPML1-expressing cells, Ca2+ dye fluorescence, FDSS. activation, % (test concentration not listed). AID 624414. Q9GZU1. 410,000 tested, 0.12% active; in the data active = activation above about 50%; inconclusive = mostly about 30% to 49%
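Tet-induced TRPML1-DL cells, 1,500 per well, cultured overnight, were loaded with a no-wash Ca2+ dye for 45–90 min. Calcium fluorescence was recorded on the FDSS for 110 s after compound addition, before the EC80 agonist (4 uM 54-4) was added.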
TRHR enhancer: allosterically enhances the human TRH receptor | P34981 | TRHR cells, fluo-8 calcium fluorescence, EC20 TRH enhancement | enhancement, % at 2 µM | 360,000 tested, 0.66% active; in the data active = enhancement above about 30%
Target sequence (P34981 whole entry, looked up): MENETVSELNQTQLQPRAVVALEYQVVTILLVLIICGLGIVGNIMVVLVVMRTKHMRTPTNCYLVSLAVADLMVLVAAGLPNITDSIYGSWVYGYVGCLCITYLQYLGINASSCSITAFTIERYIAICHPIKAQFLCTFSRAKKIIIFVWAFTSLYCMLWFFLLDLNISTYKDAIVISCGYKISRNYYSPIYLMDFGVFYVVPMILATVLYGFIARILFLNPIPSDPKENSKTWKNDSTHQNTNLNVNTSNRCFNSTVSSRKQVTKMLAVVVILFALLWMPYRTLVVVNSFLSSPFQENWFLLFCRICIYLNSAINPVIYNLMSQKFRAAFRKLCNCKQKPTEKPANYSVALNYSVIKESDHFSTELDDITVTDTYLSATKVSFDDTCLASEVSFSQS
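Enhancer read-out: after compound pinning and an initial kinetic agonist-mode read, an EC20 of TRH (10 nM final) was injected and fluo-8 calcium signal (Ex 480/Em 530) followed at 1 s/cycle for 100 cycles in TRHR-expressing cells.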
TRHR ag: agonists of human TRH receptor | P34981 | TRHR cells, calcium flux fluo-8, FDSS agonist mode | activation, % at 2 µM | 360,000 tested, 0.18% active; in the data active = activation above about 30%
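Read-out: compound-evoked intracellular calcium rise in TRHR cells, fluo-8 dye, kinetic FDSS fluorescence at 1 s/cycle following a 10-cycle baseline. Cells cultured overnight before dye loading (30 min–1.5 h, RT).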
KCNH2 3.1 inh: blocks the human KCNH2 3.1 channel isoform; U2OS KCNH2 3.1, thallium flux FluxOr; stronger effect = lower value; activity change, % (tested at about 1.8 µM); 340,000 tested, 0.95% active; AID 720553;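 active = maximum activity change below -70%; inconclusive = maximum activity change from -70% to -50%; inactive = maximum activity change above -50%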;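 also: thallium influx rate constant from kinetic fluorescence after stimulation buffer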
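Virally transduced U2OS (3.1 isoform, 4 h infection in dark at RT) → overnight 37 C → FluxOr + Red40 in HBSS/HEPES, 45 min → stimulation buffer, 2 min kinetic read → rate constant vs DMSO controls.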
KCNH2 WT inh: blocks the wildtype human KCNH2 potassium channel | U2OS, BacMam KCNH2, thallium flux FluxOr; stronger effect = lower value | activity change, % at 1.84 µM | AID 720551 | 340,000 tested, 0.37% active | Q12809;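 active = maximum activity change below -70%; inconclusive = maximum activity change between -70% and -50%; inactive = maximum activity change above -50%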
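U2OS cells were transduced with wild-type KCNH2 virus (2.03 x 10^8 / mL) for 4 h at room temperature, then cultured overnight at 37 C. Thallium flux was read with FluxOr dye. Rate constants were normalized to DMSO controls.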
Hits are given with their value.

What do the screens show for `CC(C)Cn1c(-c2ccco2)n[nH]c1=S`?
TRPML1 inh: inactive; TRPML1 ag: inactive; TRHR enhancer: 35; TRHR ag: inactive; KCNH2 3.1 inh: inactive; KCNH2 WT inh: inactive

Results for CCCCn1c(=N)n(CCOc2ccccc2OC)c2ccccc21 ?
TRPML1 inh: inactive; TRPML1 ag: inactive; TRHR enhancer: inactive; TRHR ag: inactive

How did CN(CC(=O)NCCc1ccc(S(N)(=O)=O)cc1)CC(=O)Nc1cccc(F)c1 do in these assays?
TRPML1 inh: inactive; TRPML1 ag: inactive; TRHR enhancer: inactive; TRHR ag: inactive; KCNH2 3.1 inh: inactive; KCNH2 WT inh: inactive

How did CN1C(=O)[C@@H]2[C@H](C1=O)[C@@H]1C(=O)Nc3ccccc3C(=O)N1[C@@H]2c1ccc(Br)cc1 do in these assays?
TRPML1 inh: inactive; TRPML1 ag: inactive; TRHR enhancer: inactive; TRHR ag: inactive; KCNH2 3.1 inh: inactive; KCNH2 WT inh: inactive

What do the screens show for `COc1ccccc1NC(=O)C1=C(C)Nc2c(C(=O)Nc3ccc(F)cc3)cnn2C1c1cccc([N+](=O)[O-])c1` (centres undefined)?
TRPML1 inh: inactive; TRPML1 ag: inactive; TRHR enhancer: inactive; TRHR ag: inactive

What do the screens show for `Cc1[nH]c(C)c(S(=O)(=O)NCc2ccc(F)cc2)c1C(=O)N1CCCCC1`?
TRPML1 inh: inactive; TRPML1 ag: inactive; TRHR enhancer: inactive; TRHR ag: inactive; KCNH2 3.1 inh: inactive; KCNH2 WT inh: inactive

Results for CCOc1ccc(CNC(=O)Cn2nc(C)c3nn(-c4ccc(Cl)cc4)c(C)c3c2=O)cc1OC ?
TRPML1 inh: inactive; TRPML1 ag: inactive; TRHR enhancer: inactive; TRHR ag: inactive

How did COc1cc(/C=C2/SC(=Nc3ccc(O)cc3)NC2=O)cc(OC)c1O do in these assays?
TRPML1 inh: inactive; TRPML1 ag: inactive; TRHR enhancer: inactive; TRHR ag: 70; KCNH2 3.1 inh: inactive; KCNH2 WT inh: inactive

How did COc1ccc(OC)c(S(=O)(=O)n2ccnc2C(C)C)c1 do in these assays?
TRPML1 inh: inactive; TRPML1 ag: inactive; TRHR enhancer: inactive; TRHR ag: inactive; KCNH2 3.1 inh: inactive; KCNH2 WT inh: inactive

What do the screens show for `CC1(NC(=O)CCNC(=O)c2ccc(C(C)(C)C)cc2)CCS(=O)(=O)C1` (centres undefined)?
TRPML1 inh: inactive; TRPML1 ag: inactive; TRHR enhancer: inactive; TRHR ag: inactive; KCNH2 3.1 inh: inactive; KCNH2 WT inh: inactive

What do the screens show for `O=C(CCCn1nnc2ccccc2c1=O)N[C@H](C(=O)O)c1ccccc1`?
TRPML1 inh: -54; TRPML1 ag: inactive; TRHR enhancer: inactive; TRHR ag: inactive; KCNH2 3.1 inh: inactive; KCNH2 WT inh: inactive

What do the screens show for `CCN(CC)CCN(Cc1cc2cc3c(cc2[nH]c1=O)OCO3)C(=S)NC`?
TRPML1 inh: inactive; TRPML1 ag: inactive; TRHR enhancer: inactive; TRHR ag: inactive; KCNH2 3.1 inh: inactive; KCNH2 WT inh: inactive

How did COc1ccc(-c2cc(C#N)nc(Cl)n2)cc1 do in these assays?
TRPML1 inh: inactive; TRPML1 ag: inactive; TRHR enhancer: inactive; TRHR ag: inactive; KCNH2 3.1 inh: -80; KCNH2 WT inh: inactive

What do the screens show for `O=S(=O)(c1ccc2c(c1)OCCO2)N1CCN(S(=O)(=O)c2ccccc2Cl)CC1`?
TRHR enhancer: inactive; TRHR ag: inactive

What do the screens show for `CCOc1ccc2c(c1)sc(N)[n+]2Cc1cc(C)cc2cccnc12`?
TRPML1 inh: inactive; TRPML1 ag: inactive; TRHR enhancer: inactive; TRHR ag: inactive; KCNH2 3.1 inh: -88; KCNH2 WT inh: inactive

Results for Cc1cnc2c(c1)C(=O)c1ccccc1-2 ?
TRPML1 inh: inactive; TRPML1 ag: inactive; TRHR enhancer: inactive; TRHR ag: inactive; KCNH2 3.1 inh: -110.5; KCNH2 WT inh: inactive

What do the screens show for `Cc1nnc(SCC(=O)N2CCN(c3ccccc3)CC2)n(N)c1=O`?
TRPML1 inh: inactive; TRPML1 ag: inactive; TRHR enhancer: 38; TRHR ag: inactive; KCNH2 3.1 inh: inactive; KCNH2 WT inh: inactive

Results for Cc1cc2c(s1)c1cnn(Cc3ccc(F)c(C)c3)c(=O)c1n2C ?
TRHR enhancer: inactive; TRHR ag: inactive

How did CSCc1nc2scc(-c3ccccc3)c2c(=O)[nH]1 do in these assays?
TRPML1 inh: inactive; TRPML1 ag: inactive; TRHR enhancer: inactive; TRHR ag: inactive; KCNH2 3.1 inh: -92; KCNH2 WT inh: inactive

How did Cc1ccc(NC(=O)CSCC(=O)NNC(=O)c2nn(C)c(=O)c3ccccc23)cc1 do in these assays?
TRPML1 inh: inactive; TRPML1 ag: inactive; TRHR enhancer: inactive; TRHR ag: inactive; KCNH2 3.1 inh: inactive; KCNH2 WT inh: inactive

Results for CN1CCN(Cc2c(O)ccc3cc(-c4ccccc4)c(=O)oc23)CC1 ?
TRPML1 inh: inactive; TRPML1 ag: inactive; TRHR enhancer: inactive; TRHR ag: inactive

What do the screens show for `Cc1cccc(C(=O)NC2CC3CCCC(C2)N3S(=O)(=O)c2ccccc2)c1` (centres undefined)?
TRPML1 inh: inactive; TRPML1 ag: inactive; TRHR enhancer: inactive; TRHR ag: inactive; KCNH2 3.1 inh: -72; KCNH2 WT inh: inconclusive

How did Cc1ccc(CN2CCN(Cc3cc(=O)c4ccccc4[nH]3)CC2CCO)o1 (centres undefined) do in these assays?
TRPML1 inh: inactive; TRPML1 ag: inactive; TRHR enhancer: inactive; TRHR ag: inactive; KCNH2 3.1 inh: inactive; KCNH2 WT inh: -118

What do the screens show for `CCOc1ccc(CN2CCN(C3CCC3)CC2CCO)cc1` (centres undefined)?
TRPML1 inh: inactive; TRPML1 ag: inactive; TRHR enhancer: inactive; TRHR ag: inactive; KCNH2 3.1 inh: inactive; KCNH2 WT inh: inactive

What do the screens show for `Cc1ccc(C(=O)Nc2ccnc(-c3cccnc3)n2)cc1`?
TRPML1 inh: inactive; TRPML1 ag: inactive; TRHR enhancer: inactive; TRHR ag: inactive; KCNH2 3.1 inh: -109; KCNH2 WT inh: inactive

What do the screens show for `CCOc1ccccc1N1CCN(CC(O)COCc2cccs2)CC1` (centres undefined)?
TRPML1 inh: inactive; TRPML1 ag: inactive; TRHR enhancer: inactive; TRHR ag: inactive; KCNH2 3.1 inh: inactive; KCNH2 WT inh: inactive

Results for CCC(=O)N1CCN(c2ccc(NC(=O)c3cc4ccccc4o3)cc2Cl)CC1 ?
TRPML1 inh: inactive; TRPML1 ag: inactive; TRHR enhancer: inactive; TRHR ag: inactive; KCNH2 3.1 inh: -88; KCNH2 WT inh: inactive

What do the screens show for `Oc1c(C=C2N=c3ccccc3=N2)sc(=S)n1-c1ccccc1`?
TRPML1 inh: inactive; TRPML1 ag: inactive; TRHR enhancer: inactive; TRHR ag: inactive; KCNH2 3.1 inh: inactive; KCNH2 WT inh: inactive

How did CC1(C)CC(=O)C2=C(C1)N=C1c3ccccc3C(=O)C1C2c1ccc(Cl)cc1 (centres undefined) do in these assays?
TRPML1 inh: inactive; TRPML1 ag: inactive; TRHR enhancer: inactive; TRHR ag: inactive; KCNH2 3.1 inh: inactive; KCNH2 WT inh: inactive

Screening data as filed in PubChem BioAssay.
